Our source for the inhibition values is ChEMBL document CHEMBL1961873, “Compounds: GSK PKIS; Assays: Nanosyn kinase panel” (2012).

For test [1], the target named is Dual specificity protein kinase CLK3 (Homo sapiens) (UniProt P49761). The conditions noted are these: at 1 µM.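 Also: each value is the mean inhibition of CLK3.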
Test [2] has as its target Dual specificity tyrosine-phosphorylation-regulated kinase 1A (Homo sapiens) (UniProt Q13627). The conditions noted are these: at 0.1 µM.
Test [3] shares this target. As to conditions: at 1 µM.
Test [4] has as its target Dual specificity tyrosine-phosphorylation-regulated kinase 1B (Homo sapiens) (UniProt Q9Y463). The conditions noted are these: at 0.1 µM.
The target is the same in test [5]. The conditions noted are these: at 1 µM.
Test [6] has as its target T1, Dual specificity tyrosine-phosphorylation-regulated kinase 2 (Homo sapiens) (UniProt Q92630).
T1 sequence (whole entry): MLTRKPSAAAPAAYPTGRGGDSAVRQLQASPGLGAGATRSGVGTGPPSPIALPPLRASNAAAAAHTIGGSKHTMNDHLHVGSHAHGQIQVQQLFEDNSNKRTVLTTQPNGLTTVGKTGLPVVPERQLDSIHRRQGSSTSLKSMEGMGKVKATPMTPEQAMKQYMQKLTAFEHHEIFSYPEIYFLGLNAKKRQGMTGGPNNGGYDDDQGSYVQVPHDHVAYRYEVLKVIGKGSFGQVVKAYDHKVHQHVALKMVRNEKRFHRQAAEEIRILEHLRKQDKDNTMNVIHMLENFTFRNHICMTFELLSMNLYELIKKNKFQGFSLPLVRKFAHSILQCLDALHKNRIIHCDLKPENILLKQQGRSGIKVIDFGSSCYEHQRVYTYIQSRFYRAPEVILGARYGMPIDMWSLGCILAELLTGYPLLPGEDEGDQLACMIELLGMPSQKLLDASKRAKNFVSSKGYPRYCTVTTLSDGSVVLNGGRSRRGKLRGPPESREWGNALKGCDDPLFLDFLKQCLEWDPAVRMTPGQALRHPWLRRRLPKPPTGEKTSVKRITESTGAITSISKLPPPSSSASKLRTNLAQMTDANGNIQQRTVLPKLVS
As to conditions: at 0.1 µM.

For test [7], the target named is T1, Dual specificity tyrosine-phosphorylation-regulated kinase 2 (Homo sapiens). As to conditions: at 1 µM.
Test [8] deals with Glycogen synthase kinase-3 alpha (Homo sapiens) (UniProt P49840). The conditions noted are these: at 0.1 µM.
The target is the same in test [9]. As to conditions: at 1 µM.
Test [10] has as its target Homeodomain-interacting protein kinase 1 (Homo sapiens) (UniProt Q86Z02). As to conditions: at 0.1 µM.
Test [11] shares this target. The conditions noted are these: at 1 µM.
Test [12] has as its target T2, Homeodomain-interacting protein kinase 4 (Homo sapiens) (UniProt Q8NE63).
T2 sequence (whole entry): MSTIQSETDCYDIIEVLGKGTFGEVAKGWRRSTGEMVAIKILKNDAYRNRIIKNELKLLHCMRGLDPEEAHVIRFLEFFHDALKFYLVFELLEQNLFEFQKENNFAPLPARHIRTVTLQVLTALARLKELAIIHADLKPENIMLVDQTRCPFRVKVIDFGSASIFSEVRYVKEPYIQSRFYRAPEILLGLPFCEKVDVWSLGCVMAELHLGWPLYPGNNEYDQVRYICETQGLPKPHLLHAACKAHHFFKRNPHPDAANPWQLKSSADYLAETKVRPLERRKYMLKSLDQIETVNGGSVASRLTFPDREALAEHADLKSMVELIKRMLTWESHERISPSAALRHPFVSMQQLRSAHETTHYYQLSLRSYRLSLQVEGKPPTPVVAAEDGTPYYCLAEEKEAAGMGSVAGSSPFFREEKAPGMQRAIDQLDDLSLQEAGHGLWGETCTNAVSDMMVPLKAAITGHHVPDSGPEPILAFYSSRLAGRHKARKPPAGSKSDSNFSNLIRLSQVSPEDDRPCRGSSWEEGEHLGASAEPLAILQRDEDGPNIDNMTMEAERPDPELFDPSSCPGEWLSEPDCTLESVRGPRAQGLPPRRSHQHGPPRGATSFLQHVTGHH
The conditions noted are these: at 0.1 µM.

Test [13] has as its target T2, Homeodomain-interacting protein kinase 4 (Homo sapiens). The conditions noted are these: at 1 µM.
Test [14] addresses Mitogen-activated protein kinase 9 (Homo sapiens) (UniProt P45984). As to conditions: at 0.1 µM.
Test [15] has the same target. The conditions noted are these: at 1 µM.
The target of test [16] is Mitogen-activated protein kinase 1 (Homo sapiens) (UniProt P28482). The conditions noted are these: at 0.1 µM.
Test [17] has the same target. As to conditions: at 1 µM.
Test [18] addresses Mitogen-activated protein kinase 3 (Homo sapiens) (UniProt P27361). The conditions noted are these: at 0.1 µM.
For test [19], the target named is Glycogen synthase kinase-3 beta (Homo sapiens) (UniProt P49841). As to conditions: at 0.1 µM.
Test [20] shares this target. The conditions noted are these: at 1 µM.

Molecules are shown by their SMILES.

Chain of Mitogen-activated protein kinase 1 (Homo sapiens) (P28482 whole entry): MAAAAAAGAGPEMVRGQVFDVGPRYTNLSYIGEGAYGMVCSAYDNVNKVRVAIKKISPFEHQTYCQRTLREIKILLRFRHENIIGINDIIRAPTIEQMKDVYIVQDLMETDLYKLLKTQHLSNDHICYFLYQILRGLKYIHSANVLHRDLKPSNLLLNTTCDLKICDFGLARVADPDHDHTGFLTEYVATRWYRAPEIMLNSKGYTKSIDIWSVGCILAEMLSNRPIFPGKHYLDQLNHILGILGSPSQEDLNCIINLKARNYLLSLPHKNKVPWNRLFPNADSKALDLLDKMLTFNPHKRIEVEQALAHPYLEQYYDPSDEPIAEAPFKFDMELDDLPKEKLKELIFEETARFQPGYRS
Chain of Homeodomain-interacting protein kinase 1 (Homo sapiens) (Q86Z02 whole entry, looked up): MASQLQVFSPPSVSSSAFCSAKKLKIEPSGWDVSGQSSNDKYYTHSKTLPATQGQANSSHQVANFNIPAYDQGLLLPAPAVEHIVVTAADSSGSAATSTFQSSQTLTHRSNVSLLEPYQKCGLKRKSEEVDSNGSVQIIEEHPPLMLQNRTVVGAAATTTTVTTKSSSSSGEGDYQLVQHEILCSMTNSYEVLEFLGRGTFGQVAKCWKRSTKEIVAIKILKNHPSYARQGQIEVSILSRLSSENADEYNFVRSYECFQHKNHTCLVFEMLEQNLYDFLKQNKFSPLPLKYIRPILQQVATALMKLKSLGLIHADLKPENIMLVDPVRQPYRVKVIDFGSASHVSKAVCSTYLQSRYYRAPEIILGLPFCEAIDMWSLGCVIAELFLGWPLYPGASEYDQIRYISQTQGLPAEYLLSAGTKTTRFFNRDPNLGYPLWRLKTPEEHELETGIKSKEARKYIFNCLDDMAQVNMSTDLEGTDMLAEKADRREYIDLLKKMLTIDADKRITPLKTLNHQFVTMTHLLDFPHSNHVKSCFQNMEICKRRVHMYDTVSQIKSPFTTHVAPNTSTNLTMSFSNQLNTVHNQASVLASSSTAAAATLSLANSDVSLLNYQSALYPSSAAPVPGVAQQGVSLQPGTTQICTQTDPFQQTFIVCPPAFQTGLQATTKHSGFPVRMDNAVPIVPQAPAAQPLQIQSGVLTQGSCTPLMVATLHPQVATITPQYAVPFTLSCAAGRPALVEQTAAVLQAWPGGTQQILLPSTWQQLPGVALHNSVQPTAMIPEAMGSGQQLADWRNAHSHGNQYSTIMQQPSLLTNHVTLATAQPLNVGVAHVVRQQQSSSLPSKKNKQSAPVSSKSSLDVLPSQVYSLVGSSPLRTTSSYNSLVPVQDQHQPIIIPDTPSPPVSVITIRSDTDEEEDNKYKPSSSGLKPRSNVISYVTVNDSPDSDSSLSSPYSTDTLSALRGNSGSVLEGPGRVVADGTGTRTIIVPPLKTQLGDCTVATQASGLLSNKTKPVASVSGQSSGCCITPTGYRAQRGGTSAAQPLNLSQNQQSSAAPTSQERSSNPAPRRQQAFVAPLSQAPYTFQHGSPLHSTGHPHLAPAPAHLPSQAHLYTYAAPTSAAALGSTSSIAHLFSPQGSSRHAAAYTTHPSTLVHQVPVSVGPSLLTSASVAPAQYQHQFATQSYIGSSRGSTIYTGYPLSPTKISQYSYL
Chain of Glycogen synthase kinase-3 alpha (Homo sapiens) (P49840 2-483 limits assumed): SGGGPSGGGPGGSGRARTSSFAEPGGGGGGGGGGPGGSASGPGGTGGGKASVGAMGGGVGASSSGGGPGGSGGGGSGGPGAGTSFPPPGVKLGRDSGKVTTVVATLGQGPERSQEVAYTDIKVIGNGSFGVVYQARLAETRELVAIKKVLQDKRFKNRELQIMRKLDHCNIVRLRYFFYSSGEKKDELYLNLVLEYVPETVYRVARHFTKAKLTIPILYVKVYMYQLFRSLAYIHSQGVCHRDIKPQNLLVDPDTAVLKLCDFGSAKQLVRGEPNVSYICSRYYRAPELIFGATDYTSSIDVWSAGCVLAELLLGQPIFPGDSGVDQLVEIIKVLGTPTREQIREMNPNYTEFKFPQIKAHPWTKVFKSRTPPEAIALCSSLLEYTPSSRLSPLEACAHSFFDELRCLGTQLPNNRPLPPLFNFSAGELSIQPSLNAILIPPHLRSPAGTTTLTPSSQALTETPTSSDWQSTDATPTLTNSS
Chain of Dual specificity tyrosine-phosphorylation-regulated kinase 1B (Homo sapiens) (Q9Y463 whole entry, looked up): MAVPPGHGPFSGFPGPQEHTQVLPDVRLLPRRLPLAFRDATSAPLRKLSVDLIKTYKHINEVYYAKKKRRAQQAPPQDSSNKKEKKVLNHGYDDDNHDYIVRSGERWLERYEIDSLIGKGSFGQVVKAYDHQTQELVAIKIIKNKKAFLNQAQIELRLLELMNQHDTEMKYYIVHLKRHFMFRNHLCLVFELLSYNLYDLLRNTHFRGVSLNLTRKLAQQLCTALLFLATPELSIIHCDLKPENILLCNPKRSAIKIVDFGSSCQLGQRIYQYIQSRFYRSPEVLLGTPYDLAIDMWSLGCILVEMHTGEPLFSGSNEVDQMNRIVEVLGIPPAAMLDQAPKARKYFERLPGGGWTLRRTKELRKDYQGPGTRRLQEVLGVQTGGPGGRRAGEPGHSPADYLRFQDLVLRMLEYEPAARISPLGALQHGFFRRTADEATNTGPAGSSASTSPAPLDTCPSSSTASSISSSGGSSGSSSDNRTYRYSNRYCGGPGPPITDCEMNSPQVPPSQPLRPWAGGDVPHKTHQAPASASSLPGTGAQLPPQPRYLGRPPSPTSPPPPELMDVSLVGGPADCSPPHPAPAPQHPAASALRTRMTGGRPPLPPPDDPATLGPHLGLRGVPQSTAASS
Chain of Mitogen-activated protein kinase 3 (Homo sapiens) (P27361 whole entry): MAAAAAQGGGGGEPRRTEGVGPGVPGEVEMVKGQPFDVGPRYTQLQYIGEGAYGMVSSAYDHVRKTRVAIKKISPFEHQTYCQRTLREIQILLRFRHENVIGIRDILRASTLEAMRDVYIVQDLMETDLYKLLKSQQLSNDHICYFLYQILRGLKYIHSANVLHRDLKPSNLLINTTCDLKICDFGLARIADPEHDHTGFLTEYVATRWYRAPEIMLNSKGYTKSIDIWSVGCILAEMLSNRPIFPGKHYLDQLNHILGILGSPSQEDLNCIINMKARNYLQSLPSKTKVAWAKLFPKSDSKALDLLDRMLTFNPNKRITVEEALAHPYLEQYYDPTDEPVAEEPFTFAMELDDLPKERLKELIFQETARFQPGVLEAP
Chain of Dual specificity protein kinase CLK3 (Homo sapiens) (P49761 whole entry, looked up): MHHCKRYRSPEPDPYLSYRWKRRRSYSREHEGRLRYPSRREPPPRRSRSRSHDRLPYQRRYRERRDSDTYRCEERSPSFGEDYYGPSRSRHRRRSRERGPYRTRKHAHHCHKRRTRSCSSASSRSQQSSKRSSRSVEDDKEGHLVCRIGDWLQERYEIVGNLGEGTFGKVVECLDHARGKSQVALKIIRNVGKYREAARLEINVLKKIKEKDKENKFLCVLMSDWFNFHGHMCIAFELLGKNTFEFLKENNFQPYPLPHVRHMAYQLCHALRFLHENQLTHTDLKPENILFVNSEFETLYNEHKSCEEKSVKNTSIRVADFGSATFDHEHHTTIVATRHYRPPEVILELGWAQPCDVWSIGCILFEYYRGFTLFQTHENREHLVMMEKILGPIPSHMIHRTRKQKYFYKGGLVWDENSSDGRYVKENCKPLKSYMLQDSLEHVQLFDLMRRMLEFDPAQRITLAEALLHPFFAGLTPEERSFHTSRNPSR
Chain of Mitogen-activated protein kinase 9 (Homo sapiens) (P45984 whole entry, looked up): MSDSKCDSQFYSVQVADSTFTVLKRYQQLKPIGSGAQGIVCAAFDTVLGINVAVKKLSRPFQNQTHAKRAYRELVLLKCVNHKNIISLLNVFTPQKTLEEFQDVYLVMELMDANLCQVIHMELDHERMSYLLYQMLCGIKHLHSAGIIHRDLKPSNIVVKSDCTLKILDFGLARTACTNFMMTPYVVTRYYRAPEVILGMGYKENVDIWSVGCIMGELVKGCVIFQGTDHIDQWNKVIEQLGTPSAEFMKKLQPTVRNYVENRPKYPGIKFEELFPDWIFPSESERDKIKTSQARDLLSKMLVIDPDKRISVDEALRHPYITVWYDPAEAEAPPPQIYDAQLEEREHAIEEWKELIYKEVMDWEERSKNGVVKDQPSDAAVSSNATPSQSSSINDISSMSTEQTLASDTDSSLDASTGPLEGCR
Chain of Glycogen synthase kinase-3 beta (Homo sapiens) (P49841 whole entry, looked up): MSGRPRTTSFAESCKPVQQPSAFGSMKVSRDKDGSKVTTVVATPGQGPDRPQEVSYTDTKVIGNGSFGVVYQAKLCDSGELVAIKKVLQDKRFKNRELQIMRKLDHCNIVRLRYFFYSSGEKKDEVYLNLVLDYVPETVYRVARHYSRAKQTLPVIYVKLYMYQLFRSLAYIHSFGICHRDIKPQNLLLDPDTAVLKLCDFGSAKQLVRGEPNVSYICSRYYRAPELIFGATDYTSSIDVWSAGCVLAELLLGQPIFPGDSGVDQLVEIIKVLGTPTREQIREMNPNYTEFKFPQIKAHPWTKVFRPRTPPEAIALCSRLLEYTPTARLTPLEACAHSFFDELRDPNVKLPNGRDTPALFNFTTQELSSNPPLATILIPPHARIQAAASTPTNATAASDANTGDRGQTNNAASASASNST

On to `O=C1NC(=O)C(c2cccc(Cl)c2)=C1Nc1ccc(Cl)c(C(=O)O)c1`, for which the inhibition (as a rule, the change of the read-out against control, counted positive when it falls) is 2.4% in [1]; 1.22% in test [2]; 5.02% in test [3]; -0.3% in test [4]; 1.57% in [5]; 1.93% in [6]. Moreover, the inhibition in [7] was 2.84%; in [8] it was 32.8%; in test [9] it was 77.5%; in test [10], 2.03%; in test [11], 1.77%; in test [12], 1.36%. Besides, the inhibition in test [13] was found to be 0.39%; in test [14], 1.14%; in test [15], 3.47%; in test [16], 11%; in test [17] it was 5.36%; in [18] it was 5.36%.
Regarding `CN(C)CCOc1ccc(-c2cc(-c3ccc4c(c3)CCC4=NO)c(-c3ccncc3)o2)cc1`, the inhibition in [1] was 1.91%; in test [2], -1.28%; in test [3], 0.21%; in [4] it was -1.57%; in test [5], -1.47%; in test [6] it was -1.36%. For the same compound, the inhibition in test [7] was -2.61%; in test [8], -0.52%; in test [9] it was -0.36%; in test [19], -0.79%; in [20], 0.28%; in [10], -5.92%. In addition, the inhibition in test [11] is 2.06%; in test [12] it was 0.15%; in test [13], 2.98%; in test [14], -1.3%; in test [15] it was 3.02%; in test [16] it was -0.58%. The inhibition in [17] is 0.91%; in test [18], -1.4%.
On to `CS(=O)(=O)CCNCc1ccc(-c2ccc3ncnc(Nc4ccc(OCc5ccccc5)c(Br)c4)c3c2)o1`, for which the inhibition in [1] was -3.65%; in test [2], -3.54%; in [3], -2.54%; in [4], -5.79%; in test [5] it was -4.49%; in [6] it was 2.81%. The inhibition in test [7] is 1.15%; in test [8], -0.62%; in [9] it was -0.89%; in test [19], -1.65%; in [20] it was -1.69%; in test [10] it was -5.84%. In addition, the inhibition in test [11] was -4.53%; in [12], 0.44%; in test [13], 2.6%; in test [14], 2.5%; in [15] it was 0.7%; in test [16], 5.3%. The figures for the inhibition in [17] and in test [18] were 4.08% and 5.25%, respectively.
As to `COc1ccc(-c2ccc3c(NC(=O)C4CC4)n[nH]c3n2)cc1`, the inhibition is 2.15% in test [1]; 0.91% in test [2]; 1.49% in test [3]; -0.93% in test [4]; 0.04% in test [5]; 1.19% in test [6]. Besides, the inhibition in [7] was found to be 2.63%; in test [8], 3.01%; in [9], 8.2%; in test [10], 1.57%; in [11], 2.49%; in test [12], 0.72%. The inhibition in test [13] amounted to 0.93%; in [14] it was 3.56%; in test [15], 1.85%; in test [16], 2.19%; in test [17], 3.67%; in test [18], 4.98%.
For the compound `O=C(Nc1n[nH]c2cc(-c3ccccc3)ccc12)C1CC1`, the inhibition is 2.33% in [1]; 5.04% in test [2]; 6.14% in test [3]; 1.94% in test [4]; 3.5% in test [5]; 2.82% in test [6]. The inhibition in [7] was 4.68%; in test [8] it was 6.53%; in test [9] it was 32.7%; in test [10] it was 0.47%; in test [11], 0.72%; in test [12] it was 1.87%. Moreover, the inhibition in [13] is 3.44%; in test [14], 6.25%; in test [15], 7.19%; in test [16], 2.48%; in test [17], 6.01%; in test [18] it was 4.31%.
Turning to `CCc1nccc2c1nc(-c1nonc1N)n2CC`, the inhibition is 2.23% in [1]; 2.9% in test [2]; 7.05% in test [3]; 2.47% in test [4]; 6.3% in test [5]; -0.4% in [6]. Further, the inhibition in [7] is 3.18%; in test [8] it was 0.44%; in test [9] it was 7.97%; in test [19], 2.74%; in test [20], 8.38%; in test [10], -0.74%. Moreover, the inhibition in [11] is 6.91%; in test [12] it was 0.62%; in [13], 9.48%; in test [14] it was 3.7%; in [15], 3.34%; in test [16] it was -1.66%. Besides, the results for the inhibition in test [17] and in test [18] were 0.54% and 1.33%, respectively.
On to `COc1cc2ncn(-c3cc(OCCc4ccccc4)c(C(N)=O)s3)c2cc1OC`, for which the inhibition in test [1] is 3.27%; in [2], 3.14%; in test [3], 3.09%; in test [4], 1.95%; in [5], 1.81%; in [6], -0.08%. Moreover, the inhibition in test [7] was 4.14%; in test [8], 0.82%; in test [9] it was 3.18%; in [19], 0.44%; in [20] it was 0.1%; in test [10], -0.4%. The inhibition stood at 3.92% in test [11]; 2.74% in test [12]; 19.1% in [13]; 4.17% in [14]; 3.52% in test [15]; 1.47% in test [16]. For the same compound, the values for the inhibition in [17] and in test [18] were 3.64% and 0.38%, respectively.
